Whole data set: some 25,000 sequences, median “ln(normalized median fluorescence intensity)” near 9.3, cut for the highest 2% near 10. Only a selection was taken, and the highest values are over-represented in it overall.
What follows are sequences tested on PF3D7_0420300 AP2 domain 1 (GST-tagged) (assay: gcPBM binding intensity (ln(normalized median fluorescence intensity)); higher = stronger DNA binding).
Procedure, shortened: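 Plasmodium falciparum DNA-binding domains carrying a GST tag were expressed in E. coli and applied for 1 h, at about 25 μg on average, to an Agilent 4 × 180k array. The array held primer-extended double-stranded 36-bp intergenic genomic probes together with negative controls, and binding took place in 1× PBS with 1% milk, 0.2 mg/ml BSA, 0.5% salmon testes DNA and 0.03% Triton X-100. An Alexa488 anti-GST antibody detected bound protein, and the array was scanned at 488 nm. Binding intensity is taken as the highest Masliner-normalised natural-log median intensity across replicate spots of either probe orientation.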

| Sequence | gcPBM binding intensity (ln) |
| --- | --- |
| AAAAATATAATATAATGTACACATAAACAAAAAAAA [XGTACX_site3658] | 9.58 |
| ATTTAACATATAAAATGTACATATATATATATATTT [XGTACX_site2525] | 9.25 |
| TACACAAACAGACACACACACACACGCGCACAAAAA [CACACA_site7192] | 10.2 |
| TATTTTAATCGTAAGTGTACTCTTTTAAGTATATGT [XGTACX_site8591] | 9.2 |
| AAATATTTTATACTTGCACACAAAATATATTAAAAT [CACACA_site8606] | 9.32 |
| TTATAATCAATGAATACACACATATATTTAATTAAT [CACACA_site3613] | 9.47 |
| CGCATACACGGACACACACACACATATATATATATA [CACACA_site4520] | 10.1 |
| AATGTACACCCACCCACACACAAACAAATATATATA [CACACA_site5521] | 10.2 |
| TTTCTATTTCCTTCACATCTTTTCATCTTTTTTTTT [CACACA_negctrl_site1110] | 9.71 |
| CCCCATATAATGAACACACACACTCCTCATAATTAA [CACACA_site628] | 10.2 |
| CACACGCACGAACACACACACACACGCATATAAATA [CACACA_site6302] | 10.3 |
| ATCAAGCACGGACACACACACACACCCAGACCCCCA [CACACA_site4360] | 10.1 |
| TATATATATATTGAAGTGCAAAATACTGTACGTAAT | 9.4 |
| TAAAAAAAAAAAAATACACACACACCGATATATATA [CACACA_site8498] | 10.2 |
| AACATTTTTAAATATATAAAAATATATATATATATA [XGTACX_negctrl_site551] | 8.97 |
| AATACACGCAGACACACACACAAAAAAAAAAAAAAA [CACACA_site6384] | 9.61 |
| TTTATATAATTTTAATGTACATATATATATATAAAT [XGTACX_site4381] | 8.98 |
| CATTTTAAAACAGACACACACCAAAAAAAAAAAAAA [CACACA_site6259] | 9.4 |
| GTATACATGCAAATTTTTATTTACAACCCCAAAAAG [XGTACX_negctrl_site255] | 9.23 |
| AATATAGATACATATACACACACACCCATACATATA [CACACA_site9137] | 10.1 |
| GGTGTATGTTAAAGGAGTACATATATATATATATAT [XGTACX_site7727] | 9.3 |

| Sequence | gcPBM binding intensity (ln) |
| --- | --- |
| AAAAATTTGGCATACACACACACACGCACACGCACA [CACACA_site6422] | 10.2 |
| AAAGAAAATTAAAAAGAACACACAAATATATATATA [CACACA_site9196] | 9.67 |
| AACATAAAAATTGAAGCACACACACTAATGAAATAC [CACACA_site8287] | 10.2 |
| CATATAAAAAGACACACACACACATATATATATATA [CACACA_site940] | 10 |
| TTTATTAATTTATAGTGTACATATTAATAATATATT [XGTACX_site7949] | 9.09 |
| AATATTTCTATATGAACATGCAATGTATCTTTTTAT [TGCATGCA_site738] | 9.13 |
| ATATTATATATATACACACACACATGCATGCACATA [CACACA_site7917] | 10.1 |
| ATAAATATAGGACACACACACATATTATATATATAT [CACACA_site5658] | 10.1 |
| TAATATATGTTATATACACACATATAAATATAAATA [CACACA_site6339] | 9.2 |
| TTTAAATACAGACATACACACATACACCCACATATA [CACACA_site8078] | 9.81 |
| TAAAAATTGAAGCACACACACAAAAGAAATACAATA [CACACA_site1113] | 10.2 |
| TTTTGTTAAAAAGATGTATATTTTATAAATATTTAT [CACACA_negctrl_site101] | 8.92 |
| ATTATAACACCTCCCCCCCTTTTTTTATGAAGACCA [CACACA_negctrl_site1043] | 10.4 |
| TAAACAGACATATAAACACACATATAAACAGACATA [CACACA_site7214] | 9.91 |
| CACTAAAATGGACACACACACACACCGATATATATA [CACACA_site6139] | 10.2 |
| ATGAATTTATTACATTGTACATTTTTAAAAGGTTAC [XGTACX_site124] | 9.11 |
| TAAAAAATATAAACTGCACACACAAAAAAAAAAGAG [CACACA_site8379] | 10.2 |
| AAAAAATCACAACACACACACACACTAATAAAAAAA [CACACA_site8410] | 10.2 |
| ATATTATTTTAAAGTACACACATATATTGATATATA [CACACA_site7153] | 9.39 |
| AAAAAAAAAAAACACACACACACACTAGTATATAAA [CACACA_site4783] | 10.2 |
| AAATAATTTGTTGACACACACACACCCATACAGATA [CACACA_site5291] | 10.1 |

| Sequence | gcPBM binding intensity (ln) |
| --- | --- |
| TATCTCATAGTATACACACACACACGCGCACATATA [CACACA_site6917] | 10.3 |
| AAATACTGATTTGGTTGTACATGTGCACTATATAAC [XGTACX_site3795] | 9.35 |
| GTAAAATTTACATAGAGTACTTATATTTTTTTCTGC [XGTACX_site3414] | 8.96 |
| TGTGGGAATAACCACACACACACACCCATATATATA [CACACA_site5876] | 10.1 |
| TAGTTATCACATTGCACACACATTTCCTTTTACATT [CACACA_site7589] | 10 |
| TTTTCAGAAAAGAGAAACTTTATTTTTCACAACCGA [TGCATGCA_negctrl_site389] | 8.85 |
| AATAAATATATATTCACACACAAACATATATATATA [CACACA_site4023] | 9.71 |
| CATATACACCAACACACACACACACCCACAAAAAAA [CACACA_site496] | 10.2 |
| TATATATATATTTTAACACACACATATATATATTTA [CACACA_site8892] | 9.63 |
| AAAAAAAGAAAAAAAACACACACAAATATAAATAAA [CACACA_site8309] | 10 |
| TTCTATATTTTAGCTGATAATATTATGAGCTTCACT [XGTACX_negctrl_site427] | 9.08 |
| TGAACACGCACAAATACACACAAAAAAAATAAATAA [CACACA_site6257] | 9.63 |
| AAAAAAATAATCATCACACACGGAGAATGTCCAATA [CACACA_site5305] | 9.6 |
| AACATACACATATACACACACACATATATACCTATA [CACACA_site6643] | 10.4 |
| TTTTTTGTTAAGTTGGTGCAAACAATAGTTATTGAC | 8.95 |
| AGCAGTCGACAGGACAGTACACAGTAGCCAGGAAAT [XGTACX_site4929] | 9.32 |
| CACAGACACGGACACACACACACACCCACATATATA [CACACA_site4355] | 10.3 |
| AAAAAAATAAGACACACACACAAAAAAATAAAAATA [CACACA_site6357] | 10.1 |
| AAACATTTACTATATTGTACTTAAGATCTTATCGTA [XGTACX_site3919] | 9.06 |

Source: the supplement of paper PMC11417369
